Where “and” joins values, the source holds several entries; their conditions need not be identical. Identical values can stand only once. Inconclusive results are not listed. Where a structure was tested more than once in an assay, its records may differ in their call. Calls of active or inactive are those of the source. Unless noted, calls follow the shape of the dose curve; as a rule, active = well fitted curve in the direction sought with a large enough effect; inconclusive = small, poorly fitted or top-dose-only effect, or another doubt; inactive = no such curve, though single readings can be large; an effect the other way counts as inactive or inconclusive.
Assays:
[1] = target: Tumor necrosis factor (Homo sapiens) (UniProt P01375); assay: qHTS assay to identify small molecules that stimulate Tumor Necrosis Factor-alpha (TNF-alpha) secretion (AID 651757; active = well fitted curve in the direction sought with a large enough effect in the signal ratio; the % refers to the signal ratio; also: 0% is about no effect)
Chain of Tumor necrosis factor (Homo sapiens) (P01375 whole entry, looked up): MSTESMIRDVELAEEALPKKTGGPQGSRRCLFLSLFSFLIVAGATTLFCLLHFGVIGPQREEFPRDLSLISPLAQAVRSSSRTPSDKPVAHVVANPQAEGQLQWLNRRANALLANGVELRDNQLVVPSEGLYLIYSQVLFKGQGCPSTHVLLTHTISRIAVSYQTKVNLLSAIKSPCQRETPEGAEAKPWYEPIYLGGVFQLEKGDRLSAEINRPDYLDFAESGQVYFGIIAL
How it was run: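 Secreted TNF-alpha from compound-treated THP-1 cells (17 hrs, 37 C) was quantified with a homogeneous time-resolved fluorescence antibody assay.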

[2] = qHTS assay to identify small molecules that stimulate interleukin-8 (IL-8) secretion (AID 651758; active = well fitted activation curve with a large enough effect in the signal ratio; the % refers to the signal ratio; also: 0% is about no effect)
How it was run: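 Secreted IL-8 measured by TR-FRET sandwich (cryptate and XL665 antibodies) from THP-1 cells exposed to compound overnight (16 hrs, 37 C).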

[3] = qHTS assay for environmental chemicals that activate the Aryl hydrocarbon Receptor (AhR) signaling pathway (AID 651777); settings: 1A2-DRE human hepatoma cells, luciferase, 24 h; stronger effect = higher value; also: % of control where 0% means no effect; nearly all actives have a fitted effect of over 15% in size
How it was run: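 AhR activation is scored as a rise in luciferase from a stable DRE–CYP1A2 promoter construct in human hepatoma cells. Treatment lasts 24 hr at 37 C; detection uses One-Glo after 30 min at room temperature.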

[4] = target: Peroxisome proliferator-activated receptor alpha (Homo sapiens) (UniProt Q07869); assay: qHTS assay for small molecule agonists of the peroxisome proliferator-activated receptor alpha (PPARalpha) signaling pathway (AID 651778); settings: PathHunter PPARalpha complementation, chemiluminescence, 6 h; stronger effect = higher value; also: % of control where 0% means no effect
Chain of Peroxisome proliferator-activated receptor alpha (Homo sapiens) (Q07869 whole entry, looked up): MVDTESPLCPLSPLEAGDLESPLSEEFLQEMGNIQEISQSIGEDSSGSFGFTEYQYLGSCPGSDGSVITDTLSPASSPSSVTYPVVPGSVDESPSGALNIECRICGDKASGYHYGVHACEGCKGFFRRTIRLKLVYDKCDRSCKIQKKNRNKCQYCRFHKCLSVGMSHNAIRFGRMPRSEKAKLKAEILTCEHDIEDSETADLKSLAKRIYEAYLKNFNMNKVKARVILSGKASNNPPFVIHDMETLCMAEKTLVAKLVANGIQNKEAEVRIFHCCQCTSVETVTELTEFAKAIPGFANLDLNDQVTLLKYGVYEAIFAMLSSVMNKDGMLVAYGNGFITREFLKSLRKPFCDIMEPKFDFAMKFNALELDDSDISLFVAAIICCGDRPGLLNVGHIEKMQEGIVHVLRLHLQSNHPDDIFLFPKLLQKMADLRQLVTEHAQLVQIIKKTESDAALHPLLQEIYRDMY
How it was run: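 Chemiluminescence from complemented enzyme reported PPARalpha activation in cells after 6 hr of compound treatment at 37 C. The detection reagent was incubated for 60 min at room temperature, and compounds were scored as agonists.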

[5] = qHTS assay for small molecule agonists of the antioxidant response element (ARE) signaling pathway measured by Nrf2-dependant transcriptional activity (AID 720636; active = well fitted curve in the direction sought with a large enough effect in the repeat runs; an effect the other way counts as inactive or inconclusive;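 also: HepG2 cells with an ARE-driven luciferase reporter; % of control where 0% means no effect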)
How it was run: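 First, ARE-luc HepG2 cells attached for 6 hr at 37 C in 1% dialyzed FBS medium. Next, compound or DMSO was added and incubated 16 hr. Finally, ONE-Glo reagent was added and luminescence measured after 30 min.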

[6] = qHTS assay for small molecule antagonists of the retinoid-related orphan receptor gamma (ROR-gamma) signaling pathway - cell viability counter screen (AID 720652; active = well fitted curve in the direction sought with a large enough effect in the repeat runs; an effect the other way counts as inactive or inconclusive;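 also: CHO reporter cells with doxycycline-induced ROR-gamma expression; series mostly up to about 92 µM; compound exposure lasted 16 hr before ATP read; % is scaled to controls: 0 for no effect and ±100 for the full control effect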)
How it was run: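 Cytotoxicity is quantified via intracellular ATP (CellTiter-Glo luminescence) in doxycycline-induced CHO ROR response element-luciferase reporter cells treated with compound for 16 hr at 37 C, 5% CO2.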

[7] = qHTS assay for small molecule agonists of the antioxidant response element (ARE) signaling pathway measured by Nrf2-dependant transcriptional activity - cell viability counter screen (AID 720653; active = well fitted curve in the direction sought with a large enough effect in the repeat runs; an effect the other way counts as inactive or inconclusive; also: % is scaled to controls: 0 for no effect and ±100 for the full control effect); settings: ARE-bla HepG2 viability, CellTiter-Glo ATP luminescence, 16 h; max response: stronger effect = lower value
How it was run: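 Cytotoxicity counter screen: intracellular ATP quantified by CellTiter-Glo luminescence in the same ARE-bla HepG2 plates, after 16 h compound exposure and a 2 h beta-lactamase substrate step.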

[8] = qHTS for Inhibitors of Ubiquitin-specific Protease USP2a Using CHOP2 as the Reporter: K633 Counterscreen (AID 652168); also: series mostly up to about 57 µM; % of control where 0% means no effect
How it was run: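 Cell-free interference counterscreen without USP2a: compounds pinned into enzyme-free buffer (20 mM Tris pH 8, 2 mM beta-mercaptoethanol, 0.05% Chaps), then DiUb K48-4IQF substrate added (100 nM stock); fluorescence read kinetically, Ex 525/Em 598.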

[9] = qHTS for Inhibitors of Ubiquitin-specific Protease USP2a Using CHOP2 as the Reporter: Cytotox Assay (AID 652170);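 also: series mostly up to about 46 µM; plate controls were DMSO-treated cells for no effect and wells without cells for full effect; nearly all actives have a fitted effect of over 70% in size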
How it was run: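 HCT116 human colon cancer cells, 600 per well in DMEM with 10% FBS, exposed to compounds for 72 hr at 37 deg C. ATP measured by CellTiter-Glo luminescence, normalized to DMSO cells and no-cell background.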

[10] = target: Ubiquitin carboxyl-terminal hydrolase 2 (Homo sapiens) (UniProt O75604); assay: qHTS for Inhibitors of Ubiquitin-specific Protease USP2a Using CHOP2 as the Reporter: K484 Substrate (AID 652173);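 also: cleavage of internally quenched K48 di-ubiquitin substrate measured as rising fluorescence over time; nearly all actives have a fitted effect of over 70% in size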
Chain of Ubiquitin carboxyl-terminal hydrolase 2 (Homo sapiens) (O75604 whole entry, looked up): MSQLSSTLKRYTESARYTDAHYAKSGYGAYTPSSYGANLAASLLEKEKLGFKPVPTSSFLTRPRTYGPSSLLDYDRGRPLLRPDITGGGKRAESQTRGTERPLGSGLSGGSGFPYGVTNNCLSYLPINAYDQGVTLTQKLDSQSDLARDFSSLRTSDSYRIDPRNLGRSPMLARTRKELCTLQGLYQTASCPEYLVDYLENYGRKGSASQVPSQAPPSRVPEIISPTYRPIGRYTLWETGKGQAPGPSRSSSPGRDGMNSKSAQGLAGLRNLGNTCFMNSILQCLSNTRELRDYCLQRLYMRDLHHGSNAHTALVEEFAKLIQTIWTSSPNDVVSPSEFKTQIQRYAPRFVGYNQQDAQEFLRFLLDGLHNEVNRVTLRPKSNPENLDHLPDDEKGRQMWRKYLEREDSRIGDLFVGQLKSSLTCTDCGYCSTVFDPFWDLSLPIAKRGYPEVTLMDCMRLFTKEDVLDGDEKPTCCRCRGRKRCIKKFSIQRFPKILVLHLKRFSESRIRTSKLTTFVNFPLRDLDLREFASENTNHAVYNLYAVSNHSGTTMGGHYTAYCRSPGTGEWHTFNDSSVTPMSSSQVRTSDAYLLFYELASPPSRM
How it was run: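 USP2 (dispensed at 5 nM) was pinned with compounds, then DiUb K48 internally quenched fluorescent substrate (dispensed at 100 nM) was added. The buffer was 20 mM Tris pH 8, 2 mM beta-mercaptoethanol and 0.05% CHAPS. Cleavage was read kinetically as rising fluorescence, Ex 525/Em 598.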

[11] = target: Tyrosine-protein kinase Yes (Homo sapiens) (UniProt P07947); assay: qHTS for small molecule inhibitors of Yes1 kinase: Primary Screen (AID 686947);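 also: plate controls were DMSO with enzyme for no effect and no-enzyme DMSO wells for full effect; nearly all actives have a fitted effect of over 60% in size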
Chain of Tyrosine-protein kinase Yes (Homo sapiens) (P07947 whole entry, looked up): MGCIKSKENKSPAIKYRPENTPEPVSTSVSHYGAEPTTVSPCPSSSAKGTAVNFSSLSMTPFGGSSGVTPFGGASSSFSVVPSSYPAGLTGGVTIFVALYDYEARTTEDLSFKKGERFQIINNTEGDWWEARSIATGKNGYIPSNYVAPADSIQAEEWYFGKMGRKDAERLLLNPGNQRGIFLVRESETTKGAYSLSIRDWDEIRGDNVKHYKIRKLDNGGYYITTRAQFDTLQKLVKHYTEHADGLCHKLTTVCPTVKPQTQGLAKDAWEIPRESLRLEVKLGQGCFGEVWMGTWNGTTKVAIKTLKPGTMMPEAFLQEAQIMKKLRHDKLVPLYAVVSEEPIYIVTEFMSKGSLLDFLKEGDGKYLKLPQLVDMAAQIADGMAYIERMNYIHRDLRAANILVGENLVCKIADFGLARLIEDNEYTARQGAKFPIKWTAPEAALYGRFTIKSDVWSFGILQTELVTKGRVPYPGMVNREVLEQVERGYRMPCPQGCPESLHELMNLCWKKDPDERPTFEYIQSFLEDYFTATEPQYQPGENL
How it was run: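 ADP-Glo luminescence readout; final 4 nM Yes1, 0.1 mM ATP, 0.3 mg/mL poly(E4Y), Tris pH 7.5, MgCl2, DTT, Brij-35. 20 min compound preincubation, 60 min reaction at RT. Normalized to DMSO wells with and without enzyme.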

[12] = qHTS for small molecule inhibitors of Yes1 kinase: Counter Assay (AID 686950);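 also: no kinase present so only ADP-Glo detection of a fixed ADP amount is tested; luminescence from ADP-Glo reporting ADP in a fixed ATP and ADP mixture; series mostly up to about 77 µM; 0% = DMSO wells with ATP plus ADP and -100% = ATP-only wells without ADP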
How it was run: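 Luminescence read-out from ADP-Glo quantifies a fixed ADP amount (0.02 mM ADP with 0.08 mM ATP) after 60 min at room temperature; signal is normalized between DMSO wells with ATP/ADP and with 0.1 mM ATP alone.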

[13] = qHTS assay for small molecule disruptors of the mitochondrial membrane potential - 5 hr assay (AID 651755; calls by dose curve; also: potency is read from the fitted curve at half-maximal effect; nearly all actives have a fitted effect of over 40% in size)
How it was run: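 HepG2, 2,000 cells/well, overnight attach; cpd or DMSO 5 hr, 37C/5% CO2; Mito-MPS 30 min 37C; fluor 490/535 + 540/590 nm.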

[14] = target: Nuclear receptor ROR-gamma (Homo sapiens) (UniProt P51449); assay: qHTS assay for small molecule antagonists of the retinoid-related orphan receptor gamma (ROR-gamma) signaling pathway (AID 651802);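 also: CHO cells with doxycycline-induced ROR-gamma expression; series mostly up to about 92 µM; % is scaled to controls: 0 for no effect and ±100 for the full control effect; nearly all actives have a fitted effect of over 60% in size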
Chain of Nuclear receptor ROR-gamma (Homo sapiens) (P51449 whole entry, looked up): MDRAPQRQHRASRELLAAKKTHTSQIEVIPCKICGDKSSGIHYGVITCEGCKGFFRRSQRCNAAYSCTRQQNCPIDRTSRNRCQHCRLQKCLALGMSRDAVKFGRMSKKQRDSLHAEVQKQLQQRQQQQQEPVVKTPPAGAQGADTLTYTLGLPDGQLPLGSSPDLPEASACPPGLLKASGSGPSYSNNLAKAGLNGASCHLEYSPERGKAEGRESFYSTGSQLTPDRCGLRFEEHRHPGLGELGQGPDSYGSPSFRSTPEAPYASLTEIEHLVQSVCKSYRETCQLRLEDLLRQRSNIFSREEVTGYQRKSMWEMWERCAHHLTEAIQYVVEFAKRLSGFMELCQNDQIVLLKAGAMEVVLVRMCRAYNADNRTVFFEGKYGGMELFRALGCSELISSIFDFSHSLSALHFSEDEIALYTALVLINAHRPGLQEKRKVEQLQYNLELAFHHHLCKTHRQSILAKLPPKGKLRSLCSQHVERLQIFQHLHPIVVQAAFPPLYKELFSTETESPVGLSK
How it was run: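 Antagonism is scored as a fall in luminescence from a RORE-luciferase reporter in CHO cells expressing ROR under a TET-inducible promoter, measured 16hr after doxycycline induction in the presence of compound.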

[15] = target: Arylsulfatase A (Homo sapiens) (UniProt P15289); assay: qHTS screen for enhancers of Arylsulfatase A (ASA1): LOPAC Validation Assay (AID 720538); also: potency is read from the fitted curve at half-maximal effect
Chain of Arylsulfatase A (Homo sapiens) (P15289 whole entry, looked up): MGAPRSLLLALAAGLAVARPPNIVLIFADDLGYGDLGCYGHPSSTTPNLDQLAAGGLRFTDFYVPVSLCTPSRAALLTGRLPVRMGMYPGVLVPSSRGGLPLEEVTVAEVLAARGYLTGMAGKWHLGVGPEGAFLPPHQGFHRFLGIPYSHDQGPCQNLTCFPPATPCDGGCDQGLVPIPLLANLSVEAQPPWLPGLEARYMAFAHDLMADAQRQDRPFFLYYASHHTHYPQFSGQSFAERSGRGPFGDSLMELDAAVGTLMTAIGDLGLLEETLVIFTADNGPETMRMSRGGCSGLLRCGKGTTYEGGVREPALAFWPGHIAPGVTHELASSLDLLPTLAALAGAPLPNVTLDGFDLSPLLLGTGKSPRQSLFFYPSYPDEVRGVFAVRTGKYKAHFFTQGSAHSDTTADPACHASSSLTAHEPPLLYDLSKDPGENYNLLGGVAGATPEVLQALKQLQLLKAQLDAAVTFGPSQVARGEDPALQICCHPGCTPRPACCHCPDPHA
How it was run: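 Enhancer assay in patient-derived MLD fibroblasts carrying ASA-I179S: 48 h compound exposure at 37 C, then 14 h room-temperature pNCS turnover (0.5 mM final) in lysis buffer. Read by fluorescence at 525/598 nm after NaOH stop.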

[16] = qHTS for compounds that reverse cellular toxicity of Amyloid beta (A-beta) peptide in yeast: LOPAC Validation Assay (AID 720559);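 also: plate controls were DMSO for no effect and equimolar ferric chloride plus clioquinol rescue for full effect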
How it was run: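 Rescue of A-beta toxicity was scored as yeast growth by 600 nm absorbance after 48 hr at 30 C with compound. Normalization used DMSO (negative) and equimolar ferric chloride plus clioquinol (positive).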

[17] = qHTS for Activators of Parkin Expression: LOPAC Validation Assay (NLuc Reporter) (AID 720572;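 also: 0% = DMSO and 100% = positive control compound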)
How it was run: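 Parkin promoter-driven FLuc/NLuc neuronal reporter cells; 24 h plating, 7-pt dose response, 24 h at 37 C/5% CO2; FLuc then NanoLuc reagent, 10 min each, luminescence; DMSO/positive control normalized.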

[18] = qHTS for Activators of Parkin Expression: LOPAC Validation Assay (FLuc Reporter) (AID 720573;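 also: 0% = DMSO and 100% = positive control compounds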)
How it was run: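 FLuc signal from Parkin-promoter coincidence reporter neuronal cells, normalized to DMSO and positive control (100%). Cells (1,500/well) pre-incubated 24 h, then exposed to LOPAC compounds in 7-point dose response for 24 h at 37 C, 5% CO2.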

[19] = target: Hexokinase-4 (Homo sapiens) + Glucokinase regulatory protein (Homo sapiens) (UniProt P35557+Q14397); assay: qHTS assay for inhibitors of recombinant human GCK-GKRP interaction: Diaphorase-coupled assay (AID 743205)
Chain of Hexokinase-4 (Homo sapiens) + Glucokinase regulatory protein (Homo sapiens) (P35557 whole entry, looked up): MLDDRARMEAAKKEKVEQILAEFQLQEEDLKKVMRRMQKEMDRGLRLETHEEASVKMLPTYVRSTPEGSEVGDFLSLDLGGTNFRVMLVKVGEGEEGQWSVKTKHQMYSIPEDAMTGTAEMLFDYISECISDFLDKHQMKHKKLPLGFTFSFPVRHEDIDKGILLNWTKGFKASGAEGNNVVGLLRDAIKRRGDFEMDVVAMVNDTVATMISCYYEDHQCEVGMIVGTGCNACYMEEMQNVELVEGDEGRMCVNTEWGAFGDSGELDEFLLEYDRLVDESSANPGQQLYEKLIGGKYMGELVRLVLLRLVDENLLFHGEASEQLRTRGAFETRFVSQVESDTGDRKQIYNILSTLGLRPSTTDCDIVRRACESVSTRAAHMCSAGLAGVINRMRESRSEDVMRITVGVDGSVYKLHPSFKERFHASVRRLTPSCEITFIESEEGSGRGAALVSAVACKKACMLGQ
Chain of Hexokinase-4 (Homo sapiens) + Glucokinase regulatory protein (Homo sapiens) (Q14397 whole entry, looked up): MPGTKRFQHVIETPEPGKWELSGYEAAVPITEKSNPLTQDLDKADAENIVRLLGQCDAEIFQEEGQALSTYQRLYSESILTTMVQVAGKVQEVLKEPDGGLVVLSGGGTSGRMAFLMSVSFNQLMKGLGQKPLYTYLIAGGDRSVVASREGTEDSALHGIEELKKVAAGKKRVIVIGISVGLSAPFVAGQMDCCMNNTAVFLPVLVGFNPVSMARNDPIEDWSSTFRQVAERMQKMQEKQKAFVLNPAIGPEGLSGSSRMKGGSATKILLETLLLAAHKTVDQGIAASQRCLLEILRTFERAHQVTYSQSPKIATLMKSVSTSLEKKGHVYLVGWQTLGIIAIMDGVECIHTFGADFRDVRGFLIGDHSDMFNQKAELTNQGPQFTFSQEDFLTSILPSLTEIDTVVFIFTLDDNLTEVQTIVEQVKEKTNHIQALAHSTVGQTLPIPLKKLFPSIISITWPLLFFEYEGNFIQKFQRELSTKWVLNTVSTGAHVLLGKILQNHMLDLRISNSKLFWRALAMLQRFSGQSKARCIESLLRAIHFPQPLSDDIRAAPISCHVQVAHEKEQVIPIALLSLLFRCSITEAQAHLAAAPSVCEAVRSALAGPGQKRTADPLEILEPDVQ
How it was run: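 A kinetic fluorescence read (Ex 525/Em 590 nm, every minute for 30 minutes) tracked resorufin from a G6PDH-diaphorase coupled GCK reaction. It contained 10 nM GST-GCK, 10 nM FLAG-GKRP, 5 mM glucose, 0.4 mM ATP in Hepes pH 7.6. Normalized to with/without-enzyme DMSO controls.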

O=C1c2c(O)cccc2Cc2cccc(O)c21
inactive: outcome [1] | outcome [2] | activation [3] -0.232% | max response [4] -2.77% | outcome [5] | Potency [6] | max response [7] -0.576%

Nc1ccc(S(=O)(=O)Nc2nccs2)cc1
inactive: outcome [1] | activation [3] -0.168% | max response [4] -1.3% | outcome [8] | outcome [9] | outcome [10] | outcome [5] | Potency [6] | max response [7] -8.72%

CCOC(=O)c1ccc(O)cc1
inactive: activation [3] 6.21% | max response [4] -1.04% | max response [7] -0.862%

CC(=O)O[C@@]12CO[C@@H]1C[C@H](O)[C@@]1(C)C(=O)[C@H](O)C3=C(C)[C@@H](OC(=O)[C@H](O)[C@@H](NC(=O)OC(C)(C)C)c4ccccc4)C[C@@](O)([C@@H](OC(=O)c4ccccc4)[C@H]21)C3(C)C
inactive: outcome [11] | outcome [12]

CCCCOC(=O)c1ccc(O)cc1
inactive: outcome [1] | activation [3] 6.66% and 14.1% | max response [4] -8.78% and 4.43% | Potency [14] | Potency [6] | max response [7] 4.31% and -13.4%
active: Potency [13] 37.6 µM

CCCCC(CC)COC(=O)c1ccccc1O (stereo unspecified)
inactive: activation [3] -0.423% | max response [4] 0.691% | outcome [5] | max response [7] -10.2%

O=C1O[C@H]([C@@H](O)CO)C(O)=C1O
inactive: outcome [1] | activation [3] 0.758% and 0.0107% | max response [4] -1.42% and -0.305% | Potency [14] | outcome [5] | Potency [6] | max response [7] 26.8% and 1.51%

CN1CCN(C2Cc3ccccc3Sc3ccc(Cl)cc32)CC1 (stereo unspecified)
inactive: Potency [15] | outcome [16] | Potency [17] | outcome [18] | outcome [19]

CC(C)(C)c1onc(OCP(=O)(O)O)c1CC(N)C(=O)O (stereo unspecified)
inactive and 4.26 µM (active): Potency [15]
inactive: outcome [16] | Potency [17] | outcome [18] | outcome [19]

CCCn1cnc2c1c(=O)n(CCCCC(C)=O)c(=O)n2C
inactive: Potency [15] | outcome [16] | Potency [17] | outcome [18] | outcome [19]

O=C1N=C(O)CN1/N=C/c1ccc(-c2ccc([N+](=O)[O-])cc2)o1
inactive: outcome [16] | Potency [17] | outcome [18] | outcome [19]

CC(C)(C(=O)O)c1ccc(C(O)CCCN2CCC(C(O)(c3ccccc3)c3ccccc3)CC2)cc1 (stereo unspecified)
inactive: Potency [15] | outcome [16] | Potency [17] | outcome [18] | outcome [19]

C=Cc1c(C)c2cc3[nH]c(cc4nc(cc5nc(cc1[nH]2)C(C)=C5CCC(=O)O)C(CCC(=O)O)=C4C)c(C)c3C=C
inactive: Potency [15] | outcome [16] | Potency [17] | outcome [18] | outcome [19]

Nc1cc(=O)[nH]c(N)n1
inactive: Potency [15] | outcome [16] | Potency [17] | outcome [18] | outcome [19]

CCN(CC)CCNC(=O)c1cc(Cl)c(N)cc1OC
inactive: Potency [15] | outcome [16] | Potency [17] | outcome [18] | outcome [19]

NC(N)=NCCC[C@H](N)C(=O)O
inactive: Potency [15] | outcome [16] | Potency [17] | outcome [18] | outcome [19]

CC1=C(CC(=O)O)c2cc(F)ccc2/C1=C\c1ccc(S(C)=O)cc1 (stereo unspecified)
inactive: Potency [15] | outcome [16] | Potency [17] | outcome [18] | outcome [19]

Oc1cn2c(n1)Nc1ccc(Cl)c(Cl)c1C2
inactive: outcome [11] | outcome [12]

CNCCCC1c2ccccc2C=Cc2ccccc21
inactive: Potency [15] | outcome [16] | Potency [17] | outcome [18] | outcome [19]

C[C@](N)(Cc1ccc(O)cc1)C(=O)O
inactive: Potency [15] | outcome [19]

Nc1ncnc2c1ncn2[C@@H]1O[C@H](CO)[C@@H](O)[C@H]1O
inactive: outcome [16] | Potency [17] | outcome [18] | outcome [19]

Reference: PubChem BioAssay (NCATS)
